Columns and labels:
Test in all cases: DAPPL (digital affinity profiling via proximity ligation, sequencing); 10 mM Tris-HCl pH 7.5, 50 mM NaCl, 1 mM DTT, 4% glycerol, room temperature, 30 min; GST-TFs on glutathione beads, 16-mer random dsDNA library, 0.1% formaldehyde crosslink after washing; high values mean tight binding
Details in all cases: protein: recombinant; tags: N-terminal GST; dsDNA, one strand shown
ELK1 = biological target: T1, ELK1 (Homo sapiens, UniProt P19419 1-428)
T1 sequence: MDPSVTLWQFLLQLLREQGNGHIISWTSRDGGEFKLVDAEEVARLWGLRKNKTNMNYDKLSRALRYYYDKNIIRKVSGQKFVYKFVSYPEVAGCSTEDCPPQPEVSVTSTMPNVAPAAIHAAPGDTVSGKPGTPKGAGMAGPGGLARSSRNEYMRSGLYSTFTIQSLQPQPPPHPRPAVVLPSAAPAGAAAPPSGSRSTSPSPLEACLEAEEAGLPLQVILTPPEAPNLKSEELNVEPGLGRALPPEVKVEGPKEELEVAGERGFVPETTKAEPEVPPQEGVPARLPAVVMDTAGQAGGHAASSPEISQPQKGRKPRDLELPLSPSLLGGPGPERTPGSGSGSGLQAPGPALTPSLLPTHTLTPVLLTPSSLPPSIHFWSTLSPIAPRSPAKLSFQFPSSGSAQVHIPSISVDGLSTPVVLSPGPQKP
How it was run: (§1)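 Sequencing on an Illumina NextSeq500 followed washing, crosslinking with 0.1% formaldehyde, proximity ligation (BsaI/T4 ligase, 1 h, 37 °C) and PCR amplification of pools that had been incubated for 30 min at room temperature with 200 nmole of a random double-stranded 16-mer DNA library in Tris/NaCl/DTT/glycerol buffer. Each pool held DNA-barcoded human transcription factors, expressed in yeast as GST fusions and captured on glutathione beads, plus a tag-only sample. Binding signal is a hexamer's read frequency for a factor divided by its frequency in the tag-only sample.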

GABPA = biological target: T2, GABPA (Homo sapiens, UniProt Q06546 1-454)
T2 sequence: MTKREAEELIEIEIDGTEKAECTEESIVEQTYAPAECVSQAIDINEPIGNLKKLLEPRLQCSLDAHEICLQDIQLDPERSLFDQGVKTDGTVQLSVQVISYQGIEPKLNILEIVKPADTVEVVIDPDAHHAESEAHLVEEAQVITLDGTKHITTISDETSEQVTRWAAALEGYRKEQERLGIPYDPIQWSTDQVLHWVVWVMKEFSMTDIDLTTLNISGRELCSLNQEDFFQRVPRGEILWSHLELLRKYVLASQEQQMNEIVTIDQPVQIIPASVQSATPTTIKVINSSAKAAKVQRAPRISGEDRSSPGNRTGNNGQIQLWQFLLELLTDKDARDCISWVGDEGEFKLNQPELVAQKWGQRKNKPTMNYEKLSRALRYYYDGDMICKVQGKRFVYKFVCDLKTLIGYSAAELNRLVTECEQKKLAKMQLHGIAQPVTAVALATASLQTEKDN
How it was run: as §1

ERG = biological target: T3, ERG (Homo sapiens, UniProt P11308 1-479)
T3 sequence: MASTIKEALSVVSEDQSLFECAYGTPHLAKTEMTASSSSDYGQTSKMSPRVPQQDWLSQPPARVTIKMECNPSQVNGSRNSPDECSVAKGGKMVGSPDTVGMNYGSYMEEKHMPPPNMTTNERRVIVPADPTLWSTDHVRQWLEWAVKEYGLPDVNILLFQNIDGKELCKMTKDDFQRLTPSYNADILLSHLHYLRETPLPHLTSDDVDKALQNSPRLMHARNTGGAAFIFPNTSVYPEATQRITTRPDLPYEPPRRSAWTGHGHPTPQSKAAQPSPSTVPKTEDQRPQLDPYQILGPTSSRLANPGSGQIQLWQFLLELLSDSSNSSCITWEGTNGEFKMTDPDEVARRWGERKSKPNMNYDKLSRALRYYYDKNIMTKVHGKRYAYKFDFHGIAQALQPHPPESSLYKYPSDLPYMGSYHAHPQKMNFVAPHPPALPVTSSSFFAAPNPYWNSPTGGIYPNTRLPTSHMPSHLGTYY
How it was run: as §1

ELF1 = ELF1 (Homo sapiens, UniProt P32519 1-619)
ELF1, sequence (P32519 whole entry): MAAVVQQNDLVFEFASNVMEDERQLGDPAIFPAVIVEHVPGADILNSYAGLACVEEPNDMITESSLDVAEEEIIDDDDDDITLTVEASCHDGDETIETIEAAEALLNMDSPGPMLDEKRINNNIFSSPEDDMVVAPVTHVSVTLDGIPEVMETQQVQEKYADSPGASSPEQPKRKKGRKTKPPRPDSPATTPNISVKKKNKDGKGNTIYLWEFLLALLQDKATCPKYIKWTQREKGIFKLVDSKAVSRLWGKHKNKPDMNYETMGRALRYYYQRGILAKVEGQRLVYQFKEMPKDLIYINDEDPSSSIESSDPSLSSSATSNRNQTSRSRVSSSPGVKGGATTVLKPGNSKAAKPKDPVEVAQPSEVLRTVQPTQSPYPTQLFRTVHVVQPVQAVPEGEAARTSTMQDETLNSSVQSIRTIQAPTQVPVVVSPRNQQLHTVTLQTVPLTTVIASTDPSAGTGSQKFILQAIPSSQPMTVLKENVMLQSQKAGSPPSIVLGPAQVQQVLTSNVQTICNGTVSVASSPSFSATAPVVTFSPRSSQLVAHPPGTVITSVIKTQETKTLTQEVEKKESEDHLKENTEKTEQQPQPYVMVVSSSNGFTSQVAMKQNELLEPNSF
How it was run: as §1

EHF = biological target: T4, EHF (Homo sapiens, UniProt Q9NZC4 1-300)
T4 sequence: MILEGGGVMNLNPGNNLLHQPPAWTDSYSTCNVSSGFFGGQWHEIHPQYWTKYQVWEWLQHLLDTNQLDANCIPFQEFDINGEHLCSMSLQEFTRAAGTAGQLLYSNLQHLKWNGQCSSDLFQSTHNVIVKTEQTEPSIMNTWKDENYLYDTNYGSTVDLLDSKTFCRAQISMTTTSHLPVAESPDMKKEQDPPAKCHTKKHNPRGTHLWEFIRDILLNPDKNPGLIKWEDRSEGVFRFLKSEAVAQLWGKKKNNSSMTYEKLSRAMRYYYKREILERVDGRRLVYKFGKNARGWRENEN
How it was run: as §1

SPIB = SPIB (Homo sapiens, UniProt Q01892 1-262)
SPIB, sequence (Q01892 whole entry): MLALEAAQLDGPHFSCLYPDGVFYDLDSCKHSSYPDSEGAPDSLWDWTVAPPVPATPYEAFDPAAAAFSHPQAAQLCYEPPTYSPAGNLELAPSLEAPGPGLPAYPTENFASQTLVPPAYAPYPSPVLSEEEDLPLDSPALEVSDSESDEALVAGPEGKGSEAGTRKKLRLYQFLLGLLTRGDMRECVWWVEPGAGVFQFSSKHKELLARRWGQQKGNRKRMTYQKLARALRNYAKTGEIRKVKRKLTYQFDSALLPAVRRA
How it was run: as §1

FEV = biological target: T5, FEV (Homo sapiens, UniProt Q99581 1-238)
T5 sequence: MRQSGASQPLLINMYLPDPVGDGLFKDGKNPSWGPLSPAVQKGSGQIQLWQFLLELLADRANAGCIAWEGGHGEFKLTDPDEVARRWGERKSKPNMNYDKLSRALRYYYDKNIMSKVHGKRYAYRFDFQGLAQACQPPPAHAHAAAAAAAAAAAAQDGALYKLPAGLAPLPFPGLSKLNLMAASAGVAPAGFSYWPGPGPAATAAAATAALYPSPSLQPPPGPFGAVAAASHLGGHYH
How it was run: as §1

ETV5 = ETV5 (Homo sapiens, UniProt P41161 1-510)
ETV5, sequence (P41161 whole entry): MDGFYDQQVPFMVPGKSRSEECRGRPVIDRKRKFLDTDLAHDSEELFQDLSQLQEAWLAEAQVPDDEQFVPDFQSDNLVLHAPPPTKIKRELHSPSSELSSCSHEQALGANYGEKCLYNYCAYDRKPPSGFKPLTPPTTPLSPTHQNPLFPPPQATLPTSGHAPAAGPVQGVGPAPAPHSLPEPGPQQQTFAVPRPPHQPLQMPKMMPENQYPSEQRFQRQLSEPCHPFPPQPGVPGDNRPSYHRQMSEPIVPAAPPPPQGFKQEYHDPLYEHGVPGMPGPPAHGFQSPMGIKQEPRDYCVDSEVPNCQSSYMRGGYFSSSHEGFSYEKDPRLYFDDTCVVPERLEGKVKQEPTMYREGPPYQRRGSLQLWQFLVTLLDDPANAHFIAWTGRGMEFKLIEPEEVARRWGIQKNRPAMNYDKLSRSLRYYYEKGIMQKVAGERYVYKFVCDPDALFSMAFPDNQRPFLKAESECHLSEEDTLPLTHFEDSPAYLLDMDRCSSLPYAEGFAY
How it was run: as §1

ELF4 = ELF4 (Homo sapiens, UniProt Q99607 1-663)
ELF4, sequence (Q99607 whole entry): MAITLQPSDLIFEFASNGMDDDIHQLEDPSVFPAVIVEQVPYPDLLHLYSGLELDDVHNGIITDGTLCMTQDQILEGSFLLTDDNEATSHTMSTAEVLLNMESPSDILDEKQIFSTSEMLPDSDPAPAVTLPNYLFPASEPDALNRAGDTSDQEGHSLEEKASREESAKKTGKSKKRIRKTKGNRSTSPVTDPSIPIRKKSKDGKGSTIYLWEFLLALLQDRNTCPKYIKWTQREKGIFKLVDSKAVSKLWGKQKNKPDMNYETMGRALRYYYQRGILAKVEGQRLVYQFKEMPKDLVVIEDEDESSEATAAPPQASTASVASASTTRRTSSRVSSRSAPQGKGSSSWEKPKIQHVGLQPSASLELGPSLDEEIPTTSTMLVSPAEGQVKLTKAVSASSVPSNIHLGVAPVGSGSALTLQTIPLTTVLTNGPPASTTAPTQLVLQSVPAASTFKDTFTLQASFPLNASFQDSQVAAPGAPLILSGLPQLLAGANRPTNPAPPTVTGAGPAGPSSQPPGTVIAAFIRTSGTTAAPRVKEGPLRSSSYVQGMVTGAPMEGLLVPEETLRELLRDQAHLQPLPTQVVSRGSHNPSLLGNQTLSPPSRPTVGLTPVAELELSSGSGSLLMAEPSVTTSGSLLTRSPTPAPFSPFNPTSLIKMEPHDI
How it was run: as §1

ELK4 = biological target: T6, ELK4 (Homo sapiens, UniProt P28324-2 1-405)
T6 sequence: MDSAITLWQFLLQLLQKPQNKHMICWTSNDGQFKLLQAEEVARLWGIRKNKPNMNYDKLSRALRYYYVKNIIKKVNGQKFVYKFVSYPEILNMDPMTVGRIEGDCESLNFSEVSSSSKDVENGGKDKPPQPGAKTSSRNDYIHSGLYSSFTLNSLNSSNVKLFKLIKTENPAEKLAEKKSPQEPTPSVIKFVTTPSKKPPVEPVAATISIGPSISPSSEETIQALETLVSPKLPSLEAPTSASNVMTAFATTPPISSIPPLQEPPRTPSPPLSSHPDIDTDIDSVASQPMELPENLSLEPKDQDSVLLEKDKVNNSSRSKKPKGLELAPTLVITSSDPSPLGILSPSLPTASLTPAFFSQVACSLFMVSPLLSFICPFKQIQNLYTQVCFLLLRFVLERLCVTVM
How it was run: as §1

ELF3 = biological target: T7, ELF3 (Homo sapiens, UniProt P78545 1-371)
T7 sequence: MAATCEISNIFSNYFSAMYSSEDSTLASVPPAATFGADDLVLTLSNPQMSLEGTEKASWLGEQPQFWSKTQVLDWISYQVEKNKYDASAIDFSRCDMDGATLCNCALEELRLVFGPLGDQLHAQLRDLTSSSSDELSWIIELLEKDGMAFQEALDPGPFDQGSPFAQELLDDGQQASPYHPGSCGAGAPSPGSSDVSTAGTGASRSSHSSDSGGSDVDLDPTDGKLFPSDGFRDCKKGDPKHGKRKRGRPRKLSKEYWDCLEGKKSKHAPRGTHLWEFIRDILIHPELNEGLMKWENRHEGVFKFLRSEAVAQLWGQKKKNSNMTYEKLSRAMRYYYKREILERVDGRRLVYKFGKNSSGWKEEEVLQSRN
How it was run: as §1

ETV1 = ETV1 (Homo sapiens, UniProt P50549 1-477)
ETV1, sequence (P50549 whole entry): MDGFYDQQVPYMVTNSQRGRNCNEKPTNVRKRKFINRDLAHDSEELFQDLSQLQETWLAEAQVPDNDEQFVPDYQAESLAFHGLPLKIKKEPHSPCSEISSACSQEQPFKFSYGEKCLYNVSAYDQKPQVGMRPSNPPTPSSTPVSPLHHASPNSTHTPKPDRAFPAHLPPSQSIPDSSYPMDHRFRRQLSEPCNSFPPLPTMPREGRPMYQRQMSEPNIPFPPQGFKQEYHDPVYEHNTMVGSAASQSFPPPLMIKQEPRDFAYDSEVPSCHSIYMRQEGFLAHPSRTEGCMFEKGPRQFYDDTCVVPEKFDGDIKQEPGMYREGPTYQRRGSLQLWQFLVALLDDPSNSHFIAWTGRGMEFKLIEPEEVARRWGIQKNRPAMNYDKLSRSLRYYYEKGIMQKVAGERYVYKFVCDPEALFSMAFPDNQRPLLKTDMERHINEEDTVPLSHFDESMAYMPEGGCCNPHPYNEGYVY
How it was run: as §1

ERF = biological target: T8, ERF (Homo sapiens, UniProt P50548 1-548)
T8 sequence: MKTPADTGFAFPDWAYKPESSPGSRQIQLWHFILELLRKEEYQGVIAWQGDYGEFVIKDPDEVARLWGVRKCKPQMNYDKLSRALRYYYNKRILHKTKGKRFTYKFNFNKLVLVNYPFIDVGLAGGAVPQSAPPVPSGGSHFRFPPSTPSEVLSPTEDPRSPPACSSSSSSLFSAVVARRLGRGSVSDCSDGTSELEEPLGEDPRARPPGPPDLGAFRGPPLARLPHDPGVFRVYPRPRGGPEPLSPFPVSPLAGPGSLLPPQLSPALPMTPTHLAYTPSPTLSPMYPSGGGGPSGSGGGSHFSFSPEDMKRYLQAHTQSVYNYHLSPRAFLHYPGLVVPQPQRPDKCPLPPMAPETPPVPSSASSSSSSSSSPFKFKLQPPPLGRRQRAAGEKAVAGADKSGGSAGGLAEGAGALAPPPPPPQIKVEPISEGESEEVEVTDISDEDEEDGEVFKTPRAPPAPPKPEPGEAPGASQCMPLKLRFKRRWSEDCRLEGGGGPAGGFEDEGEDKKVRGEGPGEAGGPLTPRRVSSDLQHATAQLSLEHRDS
How it was run: as §1

ETV3L = biological target: T9, ETV3L (Homo sapiens, UniProt Q6ZN32 1-361)
T9 sequence: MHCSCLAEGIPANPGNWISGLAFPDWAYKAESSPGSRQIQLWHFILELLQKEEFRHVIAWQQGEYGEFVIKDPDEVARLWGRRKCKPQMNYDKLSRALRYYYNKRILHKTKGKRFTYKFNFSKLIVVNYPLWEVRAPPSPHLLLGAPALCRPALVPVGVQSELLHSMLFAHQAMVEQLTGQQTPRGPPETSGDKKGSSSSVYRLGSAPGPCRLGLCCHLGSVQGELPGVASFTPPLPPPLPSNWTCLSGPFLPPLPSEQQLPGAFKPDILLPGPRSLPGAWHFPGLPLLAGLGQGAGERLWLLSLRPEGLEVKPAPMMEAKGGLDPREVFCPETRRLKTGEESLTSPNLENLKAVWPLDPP
How it was run: as §1

ETS2 = biological target: T10, ETS2 (Homo sapiens, UniProt P15036 1-469)
T10 sequence: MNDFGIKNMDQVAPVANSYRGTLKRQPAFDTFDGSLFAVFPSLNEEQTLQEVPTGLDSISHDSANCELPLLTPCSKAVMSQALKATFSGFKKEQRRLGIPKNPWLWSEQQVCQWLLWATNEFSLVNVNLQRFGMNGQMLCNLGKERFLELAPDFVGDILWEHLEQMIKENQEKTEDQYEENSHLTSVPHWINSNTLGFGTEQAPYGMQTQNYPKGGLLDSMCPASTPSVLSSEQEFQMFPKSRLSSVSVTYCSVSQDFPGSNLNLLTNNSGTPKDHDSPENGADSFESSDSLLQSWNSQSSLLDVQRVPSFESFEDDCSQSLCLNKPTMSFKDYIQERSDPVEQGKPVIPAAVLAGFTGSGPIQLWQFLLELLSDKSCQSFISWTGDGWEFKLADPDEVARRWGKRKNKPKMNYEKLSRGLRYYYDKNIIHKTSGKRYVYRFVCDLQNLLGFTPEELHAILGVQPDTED
How it was run: as §1

SPDEF = biological target: T11, SPDEF (Homo sapiens, UniProt O95238 1-335)
T11 sequence: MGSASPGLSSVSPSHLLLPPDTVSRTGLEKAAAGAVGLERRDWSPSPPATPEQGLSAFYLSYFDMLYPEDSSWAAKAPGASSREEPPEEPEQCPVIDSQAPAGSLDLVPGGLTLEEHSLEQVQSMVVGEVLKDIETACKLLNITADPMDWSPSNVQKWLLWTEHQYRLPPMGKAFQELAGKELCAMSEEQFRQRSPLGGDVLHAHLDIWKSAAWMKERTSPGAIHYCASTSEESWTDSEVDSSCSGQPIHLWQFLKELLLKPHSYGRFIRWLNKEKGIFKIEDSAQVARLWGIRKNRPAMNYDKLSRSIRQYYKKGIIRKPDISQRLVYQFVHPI
How it was run: as §1

ETV3 = biological target: T12, ETV3 (Homo sapiens, UniProt P41162-2 1-143)
T12 sequence: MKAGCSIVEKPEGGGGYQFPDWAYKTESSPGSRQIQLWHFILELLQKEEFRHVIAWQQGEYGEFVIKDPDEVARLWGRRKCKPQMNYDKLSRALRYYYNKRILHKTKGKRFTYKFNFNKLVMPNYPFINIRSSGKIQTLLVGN
How it was run: as §1

ETV6 = ETV6 (Homo sapiens, UniProt P41212 1-452)
ETV6, sequence (P41212 whole entry): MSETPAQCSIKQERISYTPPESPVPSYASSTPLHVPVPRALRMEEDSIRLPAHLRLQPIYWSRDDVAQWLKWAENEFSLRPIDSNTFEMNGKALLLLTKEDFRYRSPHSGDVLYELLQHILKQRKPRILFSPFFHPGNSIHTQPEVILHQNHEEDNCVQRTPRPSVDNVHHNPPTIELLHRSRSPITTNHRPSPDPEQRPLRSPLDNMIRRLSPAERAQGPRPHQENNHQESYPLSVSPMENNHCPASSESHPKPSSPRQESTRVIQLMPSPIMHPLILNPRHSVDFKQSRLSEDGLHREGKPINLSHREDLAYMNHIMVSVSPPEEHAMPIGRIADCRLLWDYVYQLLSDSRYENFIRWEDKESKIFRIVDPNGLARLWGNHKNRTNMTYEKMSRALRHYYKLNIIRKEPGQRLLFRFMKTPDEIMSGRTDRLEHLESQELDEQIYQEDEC
How it was run: as §1

For TGATAC, the binding signal (ELK1) was 1.17 fold enrichment (6-mer frequency, TF over GST control), the binding signal (GABPA) was 1.16 fold enrichment (6-mer frequency, TF over GST control) and the binding signal (ERG) was 1.13 fold enrichment (6-mer frequency, TF over GST control). The binding signal (ELF1) was 1.14 fold enrichment (6-mer frequency, TF over GST control), the binding signal (EHF) was 1.11 fold enrichment (6-mer frequency, TF over GST control) and the binding signal (SPIB) was 1.12 fold enrichment (6-mer frequency, TF over GST control). For the same sequence, the binding signal (FEV) was 1.21 fold enrichment (6-mer frequency, TF over GST control), the binding signal (ETV5) was 1.1 fold enrichment (6-mer frequency, TF over GST control) and the binding signal (ELF4) was 1.13 fold enrichment (6-mer frequency, TF over GST control). The binding signal (ELK4) was 1.29 fold enrichment (6-mer frequency, TF over GST control), the binding signal (ELF3) was 1.16 fold enrichment (6-mer frequency, TF over GST control) and the binding signal (ETV1) was 1.08 fold enrichment (6-mer frequency, TF over GST control). The binding signal (ERF) was 1.13 fold enrichment (6-mer frequency, TF over GST control), the binding signal (ETV3L) was 1.07 fold enrichment (6-mer frequency, TF over GST control) and the binding signal (ETS2) was 1.1 fold enrichment (6-mer frequency, TF over GST control). The binding signal (SPDEF) was 1.17 fold enrichment (6-mer frequency, TF over GST control), the binding signal (ETV3) was 1.1 fold enrichment (6-mer frequency, TF over GST control) and the binding signal (ETV6) was 1.1 fold enrichment (6-mer frequency, TF over GST control).

From publication PMC7862700, “An all-to-all approach to the identification of sequence-specific readers for epigenetic DNA modifications on cytosine”
